HePTP inh – inhibitors of human HePTP phosphatase. P35236. recombinant HePTP phosphatase activity, OD absorbance. inhibition, % at 20 µM. 110,000 compounds, 0.64% hits. AID 521; in the data active = inhibition above about 50%
BAP1 block – human BAP1 deubiquitinase inhibition; AID 436; recombinant BAP1, Ub-AMC hydrolysis fluorescence kinetic; stronger effect = lower value; calls only at 20 µM; Q92560; 72,000 compounds, 0.48% hits;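 active = activity remaining at or below 50% of control, provided the compound also passes the data quality filters; inactive = the rest, including low values that fail the filters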
Cdc25B block – human M-phase inducer phosphatase 2 inhibition; P30305; recombinant Cdc25B, OMFP fluorescence Ex485/Em525; inhibition, %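 (compounds tested at 10 µM final in the well)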; 65,000 compounds, 0.1% hits; in the data active = inhibition above about 50%
PLAP act – activators of human placental alkaline phosphatase; P05187; purified PLAP enzyme, luminescent substrate read-out; stronger effect = higher value; activation fold at 20 µM; 96,000 compounds, 1.2% hits; AID 696; in the data active = activation fold above about 2
DUSP1 inh – inhibitors of human MKP-1 phosphatase | inhibition, %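 (compounds tested at a single concentration somewhere between 10 and 100 µM)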 | P28562 | recombinant MKP-1, OMFP hydrolysis fluorescence | 65,000 compounds, 0.15% hits;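 active = inhibition above about 50%, limit read from the data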
Target sequence (P28562 whole entry, looked up): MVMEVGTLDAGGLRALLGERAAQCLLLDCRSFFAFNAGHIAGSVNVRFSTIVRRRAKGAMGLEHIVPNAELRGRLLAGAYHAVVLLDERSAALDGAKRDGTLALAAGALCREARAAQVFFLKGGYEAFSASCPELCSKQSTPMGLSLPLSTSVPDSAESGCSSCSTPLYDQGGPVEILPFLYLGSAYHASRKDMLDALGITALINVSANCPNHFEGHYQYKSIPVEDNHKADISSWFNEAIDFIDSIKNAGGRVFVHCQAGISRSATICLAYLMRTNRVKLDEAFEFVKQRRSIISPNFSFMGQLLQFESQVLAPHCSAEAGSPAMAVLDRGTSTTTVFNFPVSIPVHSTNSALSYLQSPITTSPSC
Numbers stand for hits; - = inactive; . = no result shown; ! = not confirmed by another sample. In the library only some 1.4% were active in any assay of this set; here they are far more common.

SMILES	HePTP inh	BAP1 block	Cdc25B block	PLAP act	DUSP1 inh
O=C(O)C1Nc2ccc([N+](=O)[O-])cc2C2C=CCC12 (stereo unspecified)	104	.	.	.	.
Cc1cc(Cl)cc(C)c1OCCCCNCCO	105	.	.	.	.
Cc1[nH][nH]c(=O)c1C(c1ccc(-c2ccc(Cl)c(Cl)c2)o1)c1c(C)[nH][nH]c1=O	.	.	.	2.9	.
COC(=O)c1sccc1NC(=O)/C=C/c1ccc(C(C)(C)C)cc1	-	.	.	.	.
CCOc1cc(/C=C2/SC(=S)N(C)C2=O)ccc1OCc1ccccc1Cl	-	.	.	.	.
O=[N+]([O-])c1cc(NS(=O)(=O)Cc2ccccc2)ccc1F	-	.	.	.	.
O=C(CCCN1C(=O)c2ccccc2C1=O)Nc1ccccc1C(=O)N1CCCCC1	78	.	.	.	.
COc1cc(OC)c(C2NC(=S)NC(C)=C2C(=O)Nc2ccccc2)cc1OC (stereo unspecified)	-	.	.	.	.
COc1ccc(CC(=O)Nc2sc3c(c2C(=O)OC(C)C)CCCCC3)cc1	-	.	.	.	.
CCOc1ccc2nc(CCC(=O)O)[nH]c2c1	-	.	.	.	.
O=C(O)c1cc(-c2ccc(/C=N/Nc3ccc([N+](=O)[O-])cn3)o2)ccc1Cl	-	.	.	.	.
O=C1OC(c2ccccc2)=C/C1=C/c1ccc(-c2ccc([N+](=O)[O-])cc2Br)o1	104	.	.	.	.
CN1CCN(C(=O)CC23CC4CC(CC(C4)C2)C3)CC1	104!	-	-	-	-
CN1C(=O)NC(=O)/C(=C/c2cc(Cl)ccc2O)C1=O	-	.	.	.	.
CC(C)Oc1cccc(C(=O)Nc2ccc(F)c([N+](=O)[O-])c2)c1	-	.	.	.	.
Cc1ccc(Oc2cc(C)nc(-c3ccccc3O)n2)cc1	-	-	-	-	-
COC(=O)c1cc(C(=O)NC2CCSC2=O)cc([N+](=O)[O-])c1 (stereo unspecified)	102	.	.	.	.
COc1ccc(C(=O)Nc2ccccc2C(=O)NCCC(=O)NCc2ccco2)cc1	-	.	.	.	.
CN1C(=O)NC(=O)/C(=C/c2ccc(-c3ccc(Cl)cc3)o2)C1=O	-	.	.	.	.
CC(C)COc1ccc(C(=O)NCc2cccnc2)cc1	-	.	.	.	.
O=C1/C(=C/c2cn(-c3ccccc3)nc2-c2ccco2)SC(=S)N1C1CCS(=O)(=O)C1 (stereo unspecified)	66	.	.	.	.
c1ccc(CN2CCN(c3ncnc4nc[nH]c34)CC2)cc1	-	-	-	2.1	-
O=C(COc1ccc2c(c1)oc(=O)c1ccccc12)c1ccc(F)cc1	-	.	.	.	.
CCOc1ccc(/C=C2/SC(=O)N(CN3CCCCC3)C2=O)cc1	-	.	.	.	.
O=C(Nc1ccc2c(c1)N(Cc1ccccc1)C(=O)c1ccccc1S2)NC1CC1	.	.	.	2.1	.
SMILES	HePTP inh	BAP1 block	Cdc25B block	PLAP act	DUSP1 inh
O=C(Nc1ccccc1Cl)c1ccccc1C(F)(F)F	104	.	.	.	.
NS(=O)(=O)c1ccc(NC(=O)c2c(Cl)cccc2Cl)cc1	104	.	.	.	.
O=C(Nc1ccc(Cl)cc1)NC1CCCCCCC1	-	.	.	.	.
COc1ccc(CC(=O)Nc2ccc(-c3nc4ccccc4o3)c(O)c2)cc1OC	89	.	.	.	.
Cc1oc(-c2ccccc2F)nc1CN1CCC(C(=O)NC2CCCc3ccccc32)CC1 (stereo unspecified)	.	.	.	2	.
O=C1NCCN1C(=O)C12CC3CC(CC(C3)C1)C2	-	-	-	-	-
Cc1cc(C(=O)O)ccc1-n1c(C)ccc1C	104	.	-	.	-
COc1cccc(N2CCN(C3CC(=O)N(c4cccc(Cl)c4)C3=O)CC2)c1 (stereo unspecified)	-	-	92	-	-
CC1CCN(C(=O)C2CCN(CCCc3ccccc3)CC2)CC1	-	-	-	2.2	-
COc1ccc(C(=O)CSc2nnc(CNC(=O)c3ccc(OC)c(OC)c3)n2C)cc1	-	-	-	-	74
O=C(O)C1Nc2ccc3ccccc3c2C2C=CCC12 (stereo unspecified)	102	.	.	.	.
NC1=NC(=O)/C(=C/c2ccc(-c3ccc([N+](=O)[O-])cc3Br)o2)S1	100	.	.	.	.
O=C(Nc1ccc(Cc2ccncc2)cc1)c1ccc(-c2cccc(Cl)c2)o1	-	.	.	.	.
COc1ccc(C(=O)Nc2nnc(Cc3cccs3)s2)cc1OC	-	-	-	-	-
COc1cccc(OC)c1/C(O)=C(\C#N)c1nc2ccccc2[nH]1	-	-	-	-	-
Cc1ccc(/C(O)=C2/C(=O)C(=O)N(CCCn3ccnc3)C2c2ccccc2)cc1 (stereo unspecified)	-	.	.	.	.
Cc1onc(-c2ccccc2Cl)c1C(=O)N1CCN(c2ccccc2F)CC1	104	.	.	.	.
O=C1N/C(=N\Nc2ccc([N+](=O)[O-])cc2)S/C1=C/c1ccccc1	-	.	.	.	.
COc1cccc(CNC(=O)CSCc2cnn(-c3ccccc3)c2-n2cccc2)c1OC	.	.	.	2.6	.
CCOC(=O)c1c(C)[nH]c(C(=O)OC/C(O)=C(\C#N)c2nc3ccccc3[nH]2)c1C	-	-	-	2.1	-
COc1ccc(-n2nc3cc(C)c(NC(=O)c4cc(I)ccc4Cl)cc3n2)cc1	-	.	.	.	.
C=CCn1c(SCCCC)nc(O)cc1=O	-	-	-	-	-
Cn1cnnc1SCC(=O)Nc1ccc2nc(SCc3ccccc3)sc2c1	-	-	-	-	-
Cc1ccc(-c2ccccc2)n1-c1ccc(O)c(C(=O)O)c1	96	.	.	.	.
O=C(O)c1cccc(-c2ccc(/C=N/Nc3ccc([N+](=O)[O-])cn3)o2)c1	102	.	.	.	.
SMILES	HePTP inh	BAP1 block	Cdc25B block	PLAP act	DUSP1 inh
O=C(CC(C(=O)O)N1CCOCC1)c1ccccc1 (stereo unspecified)	103	.	.	.	.
O=C(CN1CCC(NC(=O)Nc2ccccc2-c2ccccc2)CC1)NCc1ccco1	-	-	-	2.2	-
CN1CCN(C(c2ccc(F)cc2)c2nnnn2Cc2cccs2)CC1 (stereo unspecified)	-	-	-	-	-
CC(C)NC(=O)c1cnn(-c2ccccc2)c1NC(=O)c1ccccc1	-	.	.	.	.
C#CCn1cc(/C=C2\C(=O)NC(=O)N(c3ccc(C)cc3)C2=O)c2ccccc21	85	.	.	.	.
c1ccc(-c2n[nH]c(-c3ccccn3)n2)nc1	-	-	-	2.8	-
COc1cc(C(=O)Nc2ccc(-c3nc4cc(C)ccc4o3)c(O)c2)cc(OC)c1OC	-	.	-	2.7	-
Cc1ccc(Cl)cc1N1CCN(Cc2nc3ccsc3c(=O)[nH]2)CC1	.	.	.	2.3	.
CCOC(=O)c1c(NC(=O)/C=C/c2ccccc2)sc(C(=O)N(CC)CC)c1C	-	.	.	.	.
O=C(COc1ccc(Br)cc1)Nc1ccc(Cl)cc1	-	.	.	.	.
Cc1occc1-c1nnc(SCC(=O)c2ccc(F)cc2)n1Cc1ccco1	-	-	-	-	-
O=C(CP(=O)(c1ccccc1)c1ccccc1)c1ccccc1	-	.	.	.	.
COCCCn1c(-c2ccc(Cl)cc2)n[nH]c1=S	.	.	.	-	.
COc1ccc(-n2nnnc2SCC(=O)Nc2ccc3c(c2)OCCO3)c(OC)c1	-	-	-	-	102
COCCn1nnnc1C(c1ccccn1)N1CCN(c2cc(Cl)ccc2C)CC1 (stereo unspecified)	.	.	.	-	.

Assay outcomes: PubChem BioAssay, several laboratories
